Targets with a hit are over-represented here; the source holds about 8,800 in all. About 0.5% of all pairs of compound and target were hits. A number with no mark means an inactive call.
How the values were obtained:
Experiment in all cases: log2 fold change, soluble protein after heating vs DMSO (PISA); higher = thermal stabilisation; K562 lysate, 10 uM; active = over 0.2 and 3.5 SD of the protein, either way, in both replicates (recomputed)
[1] = compound: CCCS(=O)(=O)Nc1ccc(F)c(C(=O)c2c[nH]c3ncc(-c4ccc(Cl)cc4)cc23)c1F [vemurafenib]
Summary of the method: (§1)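 Pellets of K562 cells were dounce-homogenised in PBS pH 7.4 with 1 mM MgCl2, and the crude extract was held at 1 mg/mL protein for a 30 min treatment with 10 μM compound. Aliquots were heated for 3 min over 48°C-58°C and pooled before NP-40 was added to 0.5% at 4°C. The supernatant from 21,000xg for 90 min was quantified by TMTpro 16plex LC-MS/MS with channel sums equalised. Values are reported from duplicates as log-two fold change in thermal stability relative to solvent controls.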

[2] = compound: CCCS(=O)(=O)Nc1ccc(F)c(C(=O)c2c[nH]c3ncc(Cl)cc23)c1F
Summary of the method: as §1

[3] = compound: CCN(CCCOc1ccc2c(Nc3cc(CC(=O)Nc4cccc(F)c4)[nH]n3)ncnc2c1)CCOP(=O)(O)O [barasertib]
Summary of the method: as §1

[4] = compound: CC[C@@H]1C(=O)N(C)c2cnc(Nc3ccc(C(=O)NC4CCN(C)CC4)cc3OC)nc2N1C1CCCC1
Summary of the method: as §1

[5] = compound: CC[C@@H]1C(=O)N(C)c2cnc(Nc3ccc(C(=O)N[C@H]4CC[C@H](N5CCN(CC6CC6)CC5)CC4)cc3OC)nc2N1C(C)C [volasertib]
Summary of the method: as §1

[6] = compound: CCn1c(C(=O)N(C2CC2)C2CC2)cc2c3c(ncn3C)c(Nc3cc(C)n(C)n3)nc21
Summary of the method: as §1

[7] = compound: CCn1cc(-c2ccnc3[nH]c(-c4cccc(CN(C)C)c4)cc23)c(-c2ccc(NC(=O)N(C)C)cc2)n1
Summary of the method: as §1

[8] = compound: CN1CCC(CNc2ccc3ncc(-c4cccc(OC(F)(F)F)c4)n3n2)CC1
Summary of the method: as §1

[9] = compound: CN1CCN(CCOc2cc(OC3CCOCC3)c3c(Nc4c(Cl)ccc5c4OCO5)ncnc3c2)CC1 [saracatinib]
Summary of the method: as §1

[10] = compound: CN1CCN(c2nc(C3=C(c4c[nH]c5ccccc45)C(=O)NC3=O)c3ccccc3n2)CC1 [sotrastaurin]
Summary of the method: as §1

[11] = compound: CN1CC[C@H](c2c(O)cc(O)c3c(=O)cc(-c4ccccc4Cl)oc23)[C@H](O)C1 [alvocidib]
Summary of the method: as §1

[12] = compound: CN1CCc2c(c3ccccc3n2Cc2ccc(C(=O)NO)cc2)C1 [Tubastatin A]
Summary of the method: as §1

[13] = compound: CNC(=O)C1=CC=CC=C1NC2=NC(=NC=C2Cl)NC3=C(C=C(C=C3)N4CCOCC4)OC
Summary of the method: as §1

[14] = compound: CNC(=O)c1ccc(Nc2ncc(C(F)(F)F)c(NCc3nccnc3N(C)S(C)(=O)=O)n2)cc1 [defactinib]
Summary of the method: as §1

[15] = compound: CNc1nc(-c2ccc3c(N)n[nH]c3c2)cc(N2C[C@@H](C(=O)NC3CCCCC3)CC[C@H]2C)n1
Summary of the method: as §1

[16] = compound: COC(=O)N[C@@H](C)CNc1nccc(-c2cn(C(C)C)nc2-c2cc(Cl)cc(NS(C)(=O)=O)c2F)n1 [encorafenib]
Summary of the method: as §1

[17] = compound: COC(=O)[C@H](CCSC)NC(=O)C1=C(C=C(C=C1)NC[C@H](CS)N)C2=CC=CC=C2
Summary of the method: as §1

[18] = compound: COc1cc(Nc2ncc3c(n2)-c2ccc(Cl)cc2C(c2c(F)cccc2OC)=NC3)ccc1C(=O)O [alisertib]
Summary of the method: as §1

[19] = compound: COc1cc2nc(-c3cc(F)ccc3O)nc(N[C@@H]3CNC[C@H]3C(C)(C)O)c2cc1OC
Summary of the method: as §1

[20] = compound: COc1cc2ncnc(Nc3ccc(F)c(Cl)c3)c2cc1OCCCN1CCOCC1 [gefitinib]
Summary of the method: as §1

UniProt Q08AM6, sequence (Q08AM6 whole entry, looked up): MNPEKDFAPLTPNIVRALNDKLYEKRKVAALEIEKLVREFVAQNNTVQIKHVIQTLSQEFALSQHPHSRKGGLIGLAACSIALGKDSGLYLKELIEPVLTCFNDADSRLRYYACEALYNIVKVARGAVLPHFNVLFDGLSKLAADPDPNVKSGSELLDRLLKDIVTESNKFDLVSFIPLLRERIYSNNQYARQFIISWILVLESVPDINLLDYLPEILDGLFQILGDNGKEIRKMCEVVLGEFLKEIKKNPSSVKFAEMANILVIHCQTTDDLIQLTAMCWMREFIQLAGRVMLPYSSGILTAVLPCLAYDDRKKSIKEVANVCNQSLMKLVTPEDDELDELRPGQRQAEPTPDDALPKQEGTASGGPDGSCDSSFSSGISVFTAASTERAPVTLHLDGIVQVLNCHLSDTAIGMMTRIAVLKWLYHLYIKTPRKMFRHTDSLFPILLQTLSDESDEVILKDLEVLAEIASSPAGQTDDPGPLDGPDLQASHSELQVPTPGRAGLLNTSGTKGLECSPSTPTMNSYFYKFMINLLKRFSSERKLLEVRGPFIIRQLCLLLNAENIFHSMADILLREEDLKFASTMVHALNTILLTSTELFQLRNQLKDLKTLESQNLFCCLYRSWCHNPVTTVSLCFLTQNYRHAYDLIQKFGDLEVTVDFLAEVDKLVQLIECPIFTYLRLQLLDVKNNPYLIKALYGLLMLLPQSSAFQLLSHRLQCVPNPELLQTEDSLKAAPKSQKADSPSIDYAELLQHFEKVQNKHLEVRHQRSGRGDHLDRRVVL
UniProt Q9BQA1, sequence (Q9BQA1 whole entry, looked up): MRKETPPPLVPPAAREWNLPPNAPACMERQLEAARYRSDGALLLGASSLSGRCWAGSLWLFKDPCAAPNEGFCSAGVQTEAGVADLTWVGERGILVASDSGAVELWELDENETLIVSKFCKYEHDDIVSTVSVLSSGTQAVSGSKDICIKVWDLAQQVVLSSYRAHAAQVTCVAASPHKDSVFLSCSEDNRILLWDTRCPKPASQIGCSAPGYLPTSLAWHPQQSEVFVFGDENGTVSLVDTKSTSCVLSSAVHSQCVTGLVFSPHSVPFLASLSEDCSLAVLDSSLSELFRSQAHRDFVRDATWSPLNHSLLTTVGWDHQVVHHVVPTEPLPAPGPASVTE
UniProt Q9P253, sequence (Q9P253 whole entry, looked up): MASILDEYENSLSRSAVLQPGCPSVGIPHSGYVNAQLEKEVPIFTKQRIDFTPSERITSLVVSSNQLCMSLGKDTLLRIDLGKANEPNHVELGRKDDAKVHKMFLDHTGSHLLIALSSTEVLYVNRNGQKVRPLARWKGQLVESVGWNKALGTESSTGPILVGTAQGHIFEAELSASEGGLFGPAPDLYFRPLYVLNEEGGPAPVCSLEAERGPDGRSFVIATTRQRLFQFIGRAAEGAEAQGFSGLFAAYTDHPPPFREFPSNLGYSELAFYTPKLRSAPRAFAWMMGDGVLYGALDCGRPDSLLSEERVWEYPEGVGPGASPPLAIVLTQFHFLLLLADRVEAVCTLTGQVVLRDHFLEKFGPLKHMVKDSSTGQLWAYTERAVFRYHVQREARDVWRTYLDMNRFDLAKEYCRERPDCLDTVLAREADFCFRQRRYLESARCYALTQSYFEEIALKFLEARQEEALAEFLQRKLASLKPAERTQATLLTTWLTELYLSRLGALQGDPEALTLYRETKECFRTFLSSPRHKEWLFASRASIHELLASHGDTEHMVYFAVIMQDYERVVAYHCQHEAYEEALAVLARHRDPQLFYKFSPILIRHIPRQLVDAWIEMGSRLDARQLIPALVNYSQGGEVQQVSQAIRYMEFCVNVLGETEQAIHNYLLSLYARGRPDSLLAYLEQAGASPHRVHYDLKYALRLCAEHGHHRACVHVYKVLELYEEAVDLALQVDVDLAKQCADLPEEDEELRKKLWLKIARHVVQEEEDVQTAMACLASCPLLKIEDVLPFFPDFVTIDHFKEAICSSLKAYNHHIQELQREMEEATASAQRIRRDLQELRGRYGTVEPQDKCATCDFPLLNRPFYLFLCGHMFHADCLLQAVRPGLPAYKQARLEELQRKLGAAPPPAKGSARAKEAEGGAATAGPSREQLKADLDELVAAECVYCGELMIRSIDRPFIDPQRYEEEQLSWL
UniProt O75717, sequence (O75717 whole entry, looked up): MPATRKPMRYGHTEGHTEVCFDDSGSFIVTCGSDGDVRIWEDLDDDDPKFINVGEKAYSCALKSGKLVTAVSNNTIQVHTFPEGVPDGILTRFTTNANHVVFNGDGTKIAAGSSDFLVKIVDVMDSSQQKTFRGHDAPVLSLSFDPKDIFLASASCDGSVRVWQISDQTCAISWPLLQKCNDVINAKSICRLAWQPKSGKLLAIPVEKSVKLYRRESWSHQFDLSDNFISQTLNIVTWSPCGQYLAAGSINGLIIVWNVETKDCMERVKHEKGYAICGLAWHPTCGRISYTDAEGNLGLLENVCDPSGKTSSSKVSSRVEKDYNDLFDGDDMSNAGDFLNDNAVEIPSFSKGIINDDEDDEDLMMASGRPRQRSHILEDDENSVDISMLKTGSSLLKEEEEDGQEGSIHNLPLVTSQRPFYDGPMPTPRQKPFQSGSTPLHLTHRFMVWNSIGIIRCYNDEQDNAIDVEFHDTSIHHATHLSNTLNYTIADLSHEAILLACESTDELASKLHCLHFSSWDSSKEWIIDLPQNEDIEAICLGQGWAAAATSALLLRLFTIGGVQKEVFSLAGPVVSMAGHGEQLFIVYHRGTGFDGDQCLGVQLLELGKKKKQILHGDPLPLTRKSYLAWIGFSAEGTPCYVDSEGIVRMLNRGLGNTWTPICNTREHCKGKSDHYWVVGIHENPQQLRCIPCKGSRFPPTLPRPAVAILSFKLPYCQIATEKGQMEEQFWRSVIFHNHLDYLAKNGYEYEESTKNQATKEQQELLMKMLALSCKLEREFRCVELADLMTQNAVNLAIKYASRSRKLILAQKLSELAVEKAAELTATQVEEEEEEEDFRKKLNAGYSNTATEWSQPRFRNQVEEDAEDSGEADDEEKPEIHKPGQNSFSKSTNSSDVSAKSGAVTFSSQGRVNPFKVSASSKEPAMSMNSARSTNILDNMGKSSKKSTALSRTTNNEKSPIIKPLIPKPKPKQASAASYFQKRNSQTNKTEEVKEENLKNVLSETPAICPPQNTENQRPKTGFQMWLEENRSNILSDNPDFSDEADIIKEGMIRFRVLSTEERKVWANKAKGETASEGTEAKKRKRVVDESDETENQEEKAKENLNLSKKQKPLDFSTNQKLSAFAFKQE
UniProt Q86UK7, sequence (Q86UK7 whole entry, looked up): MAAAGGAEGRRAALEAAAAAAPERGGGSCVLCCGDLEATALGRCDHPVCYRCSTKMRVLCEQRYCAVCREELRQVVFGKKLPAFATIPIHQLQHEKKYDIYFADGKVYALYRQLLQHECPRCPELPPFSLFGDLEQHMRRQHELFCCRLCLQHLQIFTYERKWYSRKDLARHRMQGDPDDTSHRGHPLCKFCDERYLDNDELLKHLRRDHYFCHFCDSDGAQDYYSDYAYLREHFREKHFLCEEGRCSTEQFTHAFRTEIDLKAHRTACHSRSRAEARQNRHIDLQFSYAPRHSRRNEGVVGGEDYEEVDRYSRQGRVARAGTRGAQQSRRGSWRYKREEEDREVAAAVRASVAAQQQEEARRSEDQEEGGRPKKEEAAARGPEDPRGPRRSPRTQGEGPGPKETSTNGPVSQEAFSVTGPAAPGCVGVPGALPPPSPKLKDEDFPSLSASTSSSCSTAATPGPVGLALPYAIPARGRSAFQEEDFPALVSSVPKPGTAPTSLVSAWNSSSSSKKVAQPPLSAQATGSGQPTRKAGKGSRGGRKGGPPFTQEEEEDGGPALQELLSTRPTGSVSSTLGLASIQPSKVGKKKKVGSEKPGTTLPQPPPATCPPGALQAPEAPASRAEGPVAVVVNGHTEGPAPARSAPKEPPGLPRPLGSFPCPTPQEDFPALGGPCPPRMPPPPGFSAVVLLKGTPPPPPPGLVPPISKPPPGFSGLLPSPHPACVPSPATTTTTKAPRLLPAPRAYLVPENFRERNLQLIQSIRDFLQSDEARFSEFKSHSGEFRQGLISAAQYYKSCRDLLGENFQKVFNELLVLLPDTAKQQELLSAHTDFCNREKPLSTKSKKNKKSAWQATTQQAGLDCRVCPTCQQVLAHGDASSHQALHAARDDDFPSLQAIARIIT
UniProt O75152, sequence (O75152 whole entry, looked up): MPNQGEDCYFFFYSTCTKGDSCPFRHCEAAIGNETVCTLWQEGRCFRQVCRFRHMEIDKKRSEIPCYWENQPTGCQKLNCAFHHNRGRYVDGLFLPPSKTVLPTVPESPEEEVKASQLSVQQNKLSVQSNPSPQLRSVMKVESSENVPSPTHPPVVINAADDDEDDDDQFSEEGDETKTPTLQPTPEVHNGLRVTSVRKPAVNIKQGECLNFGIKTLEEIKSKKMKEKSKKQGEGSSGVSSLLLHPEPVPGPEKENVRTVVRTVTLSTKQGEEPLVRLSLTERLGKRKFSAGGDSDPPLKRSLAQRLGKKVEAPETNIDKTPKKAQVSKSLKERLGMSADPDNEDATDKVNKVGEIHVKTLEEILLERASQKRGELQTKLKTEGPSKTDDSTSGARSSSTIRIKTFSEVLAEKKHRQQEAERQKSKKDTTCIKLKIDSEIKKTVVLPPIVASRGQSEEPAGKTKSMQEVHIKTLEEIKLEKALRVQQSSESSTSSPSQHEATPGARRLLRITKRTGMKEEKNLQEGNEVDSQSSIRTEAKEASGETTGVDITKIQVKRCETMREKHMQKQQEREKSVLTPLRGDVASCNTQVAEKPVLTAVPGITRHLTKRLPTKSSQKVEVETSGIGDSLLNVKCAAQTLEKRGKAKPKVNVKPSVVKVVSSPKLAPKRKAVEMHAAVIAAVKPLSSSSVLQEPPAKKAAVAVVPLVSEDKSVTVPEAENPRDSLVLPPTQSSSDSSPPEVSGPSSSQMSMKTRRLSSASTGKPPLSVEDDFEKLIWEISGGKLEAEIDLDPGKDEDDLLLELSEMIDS

Row | Target | log2 fold change [1] | log2 fold change [2] | log2 fold change [3] | log2 fold change [4] | log2 fold change [5] | log2 fold change [6] | log2 fold change [7] | log2 fold change [8] | log2 fold change [9] | log2 fold change [10] | log2 fold change [11] | log2 fold change [12] | log2 fold change [13] | log2 fold change [14] | log2 fold change [15] | log2 fold change [16] | log2 fold change [17] | log2 fold change [18] | log2 fold change [19] | log2 fold change [20]
1 | WDHD1 (UniProt O75717) | -0.03 | 0.022 | -0.02 | -0.011 | -0.026 | -0.001 | 0.078 | -0.066 | 0.024 | 0.003 | 0.042 | -0.073 | 0.004 | -0.002 | -0.011 | -0.019 | 0.098 | -0.016 | -0.003 | 0.015
2 | ZC3H11A (UniProt O75152) | 0.104 | 0.084 | 0.055 | 0.03 | -0.022 | 0 | 0.283 | -0.182 | -0.016 | 0.013 | 0.098 | -0.077 | 0.076 | -0.066 | -0.023 | 0.045 | 0.078 | 0.019 | 0.09 | 0.034
3 | XAB2 (UniProt Q9HCS7) | 0.033 | 0.075 | -0.015 | 0.065 | -0.02 | 0.05 | -0.044 | 0.017 | 0.006 | 0 | -0.003 | -0.039 | 0.012 | 0.008 | 0.014 | -0.045 | 0.2 | -0.017 | 0.025 | 0.046
4 | VRK1 (UniProt Q99986) | 0.024 | 0.024 | -0.002 | -0.051 | -0.03 | 0 | -0.041 | 0.031 | 0.002 | 0.178 | 0.385 (active) | -0.096 | 0.008 | -0.067 | 0.017 | -0.027 | 0.047 | -0.004 | -0.007 | -0.026
5 | WDR77 (UniProt Q9BQA1) | -0.095 | -0.012 | -0.045 | -0.029 | 0.004 | 0.022 | -0.004 | 0.011 | -0.032 | 0.001 | 0.242 (active) | 0.004 | 0.002 | -0.012 | 0.012 | 0.055 | -0.07 | -0.031 | -0.024 | -0.003
6 | VARS (UniProt P26640) | 0.028 | 0.007 | 0.036 | -0.077 | -0.082 | 0.04 | -0.014 | -0.039 | -0.001 | 0.03 | -0.003 | -0.086 | 0.002 | 0.025 | -0.008 | -0.008 | 0.16 | -0.02 | 0.003 | -0.006
7 | ZC3H13 (UniProt Q5T200) | -0.027 | -0.037 | -0.045 | 0.036 | -0.013 | -0.031 | 0.033 | 0 | -0.046 | 0.222 | -0.063 | 0.063 | -0.073 | 0.088 | -0.028 | -0.069 | 0.021 | -0.362 (active) | 0.016 | -0.077
8 | ZC2HC1A (UniProt Q96GY0) | 0.13 | -0.032 | 0.078 | 0.086 | 0.031 | 0.035 | -0.057 | 0.117 | -0.011 | 0.016 | -0.034 | -0.044 | -0.021 | -0.155 | -0.04 | 0.03 | -0.235 (active) | -0.073 | -0.021 | 0.019
9 | ZMYM4 (UniProt Q5VZL5) | 0.008 | 0.003 | 0.126 | 0.013 | 0.041 | 0.033 | 0.013 | 0.029 | 0.023 | 0.043 | -0.071 | -0.089 | -0.015 | 0.096 | 0.188 | 0.063 | 0.016 | -0.004 | 0.004 | 0.047
10 | VPS28 (UniProt Q9UK41) | -0.012 | 0.016 | 0.178 | -0.035 | -0.012 | 0.067 | -0.208 | 0.018 | 0.01 | -0.007 | -0.018 | -0.034 | 0 | -0.018 | -0.078 | 0.046 | 0.012 | -0.022 | 0 | 0.034
11 | ZMYND8 isoform 19 (UniProt Q9ULU4) | 0.061 | 0.071 | 0.012 | 0.016 | -0.025 | -0.015 | -0.127 | 0.037 | -0.01 | 0.019 | 0 | -0.091 | 0.017 | 0.104 | -0.052 | -0.002 | 0.065 | 0.022 | -0.046 | -0.023
12 | WDR62 isoform 4 (UniProt O43379) | 0.004 | 0.065 | 0.031 | -0.063 | 0 | 0.003 | -0.009 | -0.044 | 0.04 | 0.031 | 0.018 | -0.132 | 0.012 | -0.007 | 0.048 | 0.054 | -0.01 | 0.005 | 0.052 | 0.013
13 | WDCP (UniProt Q9H6R7) | -0.004 | 0.033 | 0.032 | 0.031 | -0.019 | -0.04 | 0.003 | 0.01 | -0.011 | 0.039 | 0.019 | -0.138 | 0.025 | 0.005 | 0.032 | 0.024 | -0.019 | 0.01 | 0.062 | -0.017
14 | VPS18 (UniProt Q9P253) | 0.037 | 0.014 | 0 | 0 | -0.083 | 0.046 | -0.048 | -0.04 | -0.012 | 0.02 | -0.016 | -0.106 | 0.011 | -0.057 | -0.008 | 0.019 | -0.125 | 0.005 | -0.006 | 0.006
15 | ZNF598 isoform 3 (UniProt Q86UK7) | 0.022 | 0.036 | 0.019 | 0.067 | -0.032 | 0.017 | -0.011 | 0.001 | -0.008 | 0.014 | -0.01 | -0.095 | 0.025 | 0.004 | 0.015 | 0.004 | -0.039 | 0.009 | 0.012 | 0.007
16 | VAC14 (UniProt Q08AM6) | -0.002 | 0.008 | 0.021 | -0.021 | -0.02 | 0.013 | -0.032 | 0.007 | 0.007 | 0 | 0 | -0.036 | 0.022 | 0.007 | 0.005 | 0.04 | -0.051 | 0.008 | 0.006 | 0.003

— the supplement of paper PMC10849652
